Shown are actives, neighbours in structure and some others; about 19% of the full set was active somewhere.
DT40 TDP1 no CPT: qHTS for Inhibitors of human tyrosyl-DNA phosphodiesterase 1 (TDP1): qHTS in cells in absence of CPT. 420,000 compounds, 15% hits. DT40 Tdp1-/- hTDP1 cells, no CPT, ATP luminescence, 48 h. Potency, µM (titrated, usually from 46.2 µM), actives largely listed as inhibitors. AID 686978, 2013; further: nearly all actives have a fitted effect of over 55% in size
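Growth of hTDP1-complemented DT40 Tdp1-knockout cells is measured by ATP luminescence after at least 48 hr compound exposure at 37 °C, with DMSO substituting for the 20 nM CPT used in the parallel screen.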
HT1080 IDH1KD tx: qHTS for induction of synthetic lethality in tumor cells producing 2HG: qHTS for the HT-1080-IDH1KD cell line; Potency, µM (top dose mostly 46.1 µM), hits mostly cytotoxic; 360,000 compounds, 2% hits; HT-1080 IDH1 knockdown viability, ATP luminescence, 48 h; AID 686971, 2013
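Using the IDH1-knockdown HT-1080 line run in the same batch and compound series as the NT line, viability after 48 h at 37 °C was determined by CellTiter-Glo luminescence and expressed as % activity.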
KB-V1 MDR tox: qHTS assay for MDR1-selective chemotherapeutics: Primary screen using the drug-selected MDR subline cells KB-V1 | KB-V1 MDR cells viability, CellTiter-Glo, 72 h | Potency, µM (doses to about 46.1 µM), hits mostly cytotoxic | 400,000 compounds, 3.4% hits; further: nearly all actives have a fitted effect of over 60% in size
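Potencies derive from concentration-effect curves fitted to normalized luminescence (CellTiter-Glo) of KB-V1 cells treated for 72 h at 37 degrees C in phenol-red-free DMEM containing 10% FBS.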
KB-3-1 cytotox: qHTS assay for MDR1-selective chemotherapeutics: Primary screen using the parental adenocarcinoma cell KB-3-1; KB-3-1 viability, CellTiter-Glo ATP luminescence, 72 h; Potency, µM (doses to about 46.1 µM), hits mostly cytotoxic; 400,000 compounds, 1.4% hits; further: nearly all actives have a fitted effect of over 60% in size
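Here the drug-naive KB-3-1 line serves as comparator for MDR sub-line selectivity; cells received compound titrations, 72 h at 37 °C, then CellTiter-Glo readout.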
DT40 TDP1 CPT: qHTS for Inhibitors of human tyrosyl-DNA phosphodiesterase 1 (TDP1): qHTS in cells in presence of CPT; chicken DT40 Tdp1-/-;hTDP1 cells + 20 nM CPT, ATP luminescence, 48 h; Potency, µM (highest dose often 46.2 µM), usual class: inhibitors; 420,000 compounds, 12% hits; AID 686979, 2013; further: nearly all actives have a fitted effect of over 55% in size
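Chicken DT40 Tdp1-/- cells complemented with human TDP1, 400 cells/well, exposed to compounds plus 20 nM camptothecin for at least 48 h at 37 C; viability read as ATP content by CellTiter-Glo luminescence.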
HT1080NT lethal: qHTS for induction of synthetic lethality in tumor cells producing 2HG: qHTS for the HT-1080-NT fibrosarcoma cell line. HT-1080-NT fibrosarcoma viability, CellTiter-Glo ATP luminescence, 48 h. Potency, µM (series often up to 46.1 µM), hits mostly cytotoxic. 360,000 compounds, 1.6% hits;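 further: NT is the 2HG producing partner of a matched IDH1 knockdown line; nearly all actives have a fitted effect of over 55% in size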
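Viability by CellTiter-Glo luminescence after 48 h compound exposure at 37C of HT-1080-NT cells (750/well, RPMI, 5% FBS). % activity scaled between DMSO wells and medium-only wells, then curve-fitted and categorized by curve class.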
Large screens that a line does not name were inactive. The call rests on the fitted dose curve; in most records, active means well fitted curve in the direction sought with a large enough effect; inconclusive means small, poorly fitted or top-dose-only effect, or another doubt; inactive means no such curve, though single readings can be large; an effect the other way counts as inactive or inconclusive.

CCOc1ccc(N(CC)S(=O)(=O)c2ccc3c(c2)oc(=O)n3C)cc1	KB-V1 MDR tox inconclusive, KB-3-1 cytotox inconclusive, DT40 TDP1 CPT inconclusive
O=C(O)C(O)(c1ccc(Cl)cc1)C1(O)CCCC1 (stereo unspecified)	none
COc1ccc(-n2c(CNCCc3ccc(C)cc3)nc3ccccc3c2=O)cc1	DT40 TDP1 no CPT inconclusive, KB-V1 MDR tox inconclusive, DT40 TDP1 CPT inconclusive
O=C(C1CC1)N1CCC(c2nc(-c3ccc(S(=O)(=O)N4CCCC4)cc3)no2)CC1	DT40 TDP1 no CPT 20.6µM, HT1080 IDH1KD tx inconclusive, KB-V1 MDR tox inconclusive, DT40 TDP1 CPT inconclusive
COc1ccc(-n2c(-c3ccc(C)cc3)nc3ccccc3c2=O)cc1	DT40 TDP1 no CPT 15µM, DT40 TDP1 CPT 15µM
COc1nc(NC(C)C)nc(N(C#N)CN2C(=O)c3ccccc3S2(=O)=O)n1	DT40 TDP1 CPT 23µM
COc1ccc(C#Cc2ccc3c(c2)O[C@H](CN(C)C(C)=O)[C@H](C)CN([C@@H](C)CO)S3(=O)=O)cc1	DT40 TDP1 no CPT 14.6µM, KB-V1 MDR tox inconclusive, KB-3-1 cytotox inconclusive, DT40 TDP1 CPT 23.1µM
NC(=O)c1cc(N2CC2)c([N+](=O)[O-])cc1[N+](=O)[O-]	DT40 TDP1 no CPT 0.0366µM, DT40 TDP1 CPT 0.146µM
CN1C(CC(=O)c2ccccc2)CCCC1CC(O)c1ccccc1 (stereo unspecified)	DT40 TDP1 CPT inconclusive
CCCCn1c(CN2CCN(c3ccc(F)cc3)CC2)nc2c1c(=O)n(C)c(=O)n2C	DT40 TDP1 no CPT 1.64µM, DT40 TDP1 CPT 1.64µM
O=C(Nc1ccc(Cl)cc1)Nc1nccs1	DT40 TDP1 no CPT 2.91µM, HT1080 IDH1KD tx 7.31µM, KB-V1 MDR tox 2.59µM, KB-3-1 cytotox 4.61µM, DT40 TDP1 CPT 4.11µM, HT1080NT lethal 7.31µM
C=CCN(CC(=O)c1sc(C(=O)OCC)nc1C)c1cccc(Br)c1	DT40 TDP1 no CPT inconclusive, DT40 TDP1 CPT inconclusive
O=C(Nc1nccs1)C(Cl)(Cl)Cl	none
CCOC(=O)C(O)(c1ccc(NC(=S)NC(=O)c2ccc(Cl)cc2Cl)c(C)c1)C(F)(F)F (stereo unspecified)	DT40 TDP1 no CPT 11.6µM, HT1080 IDH1KD tx 23.1µM, KB-V1 MDR tox inconclusive, KB-3-1 cytotox inconclusive, DT40 TDP1 CPT inconclusive, HT1080NT lethal 16.4µM
CC1OC(C)OC(C)O1 (stereo unspecified)	none (no result: HT1080 IDH1KD tx, KB-V1 MDR tox, KB-3-1 cytotox, HT1080NT lethal)
Cc1cccc(OP(=O)(Oc2ccccc2)OC(c2ccccc2)C(F)(F)F)c1 (stereo unspecified)	DT40 TDP1 no CPT 18.4µM
O=S(=O)(c1cc(Cl)cc(Cl)c1)N1Cc2cc(N3CCOCC3)ccc2-n2nncc2C1	DT40 TDP1 no CPT inconclusive, DT40 TDP1 CPT inconclusive
O=C(Nc1ccc(F)c(Cl)c1)N(Cc1ccc2c(c1)OCO2)C1CCN(Cc2ccccc2)CC1	DT40 TDP1 no CPT inconclusive, DT40 TDP1 CPT inconclusive (no result: HT1080 IDH1KD tx, HT1080NT lethal)
Cc1ccc(-c2nc3ccccc3c(=O)n2-c2ccncc2)cc1	DT40 TDP1 no CPT inconclusive, KB-V1 MDR tox inconclusive
O=C(Nc1c(Cl)cccc1Cl)Oc1cccc2cccnc12	DT40 TDP1 no CPT 4.61µM, HT1080 IDH1KD tx 3.66µM, KB-V1 MDR tox inconclusive, KB-3-1 cytotox inconclusive, DT40 TDP1 CPT 4.11µM, HT1080NT lethal 6.51µM

Compound activity from PubChem BioAssay.
